Screening data (PubChem BioAssay)
SSB-PriA inh – K. pneumoniae PriA-SSBct interaction inhibition. AlphaScreen SSBct-PriA binding, biotinylated peptide. inhibition, % at 33 µM. actives 0.6% (n = 430,000). AID 1272365; in the data active = inhibition mostly above about 37%, no sharp cut-off; inactive = mostly below about 20%;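 note: plate controls were negative control peptide for no effect and reference peptide for full effect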
Autofluor counter – flagged as autofluorescent in microsphere protease counterscreen; compound autofluorescence counterscreen, microsphere flow cytometry; active compounds read high; fluorescence intensity (test concentration not listed); actives 3.1% (n = 360,000); in the data active = fluorescence intensity above about 16000; inconclusive = no clear call, values can overlap the other calls
BoNT A protease – blocks Botulinum neurotoxin A light chain protease; AID 588499; inhibition, % at 10 µM; actives 0.17% (n = 360,000); multiplex microsphere protease substrate cleavage, flow cytometry; note: plate controls were buffer without enzyme for full effect and enzyme alone for no effect
BoNT-F LC inh – inhibitors of Botulinum neurotoxin F light chain protease; inhibition, % at 10 µM; actives 0.22% (n = 360,000); Multiplex microsphere protease cleavage assay, flow cytometry; in the data active = inhibition above about 35%, passing the limit was not always enough; inconclusive = no clear call, values can overlap the other calls; note: plate controls were buffer without enzyme for full effect and enzyme alone for no effect
Anthrax LF prot – inhibitors of Bacillus anthracis lethal factor protease; P15917; multiplex microsphere protease cleavage assay, LF; inhibition, % at 10 µM; actives 0.12% (n = 360,000); AID 588501; note: plate controls were buffer without enzyme for full effect and enzyme alone for no effect
Target sequence (P15917 whole entry, looked up): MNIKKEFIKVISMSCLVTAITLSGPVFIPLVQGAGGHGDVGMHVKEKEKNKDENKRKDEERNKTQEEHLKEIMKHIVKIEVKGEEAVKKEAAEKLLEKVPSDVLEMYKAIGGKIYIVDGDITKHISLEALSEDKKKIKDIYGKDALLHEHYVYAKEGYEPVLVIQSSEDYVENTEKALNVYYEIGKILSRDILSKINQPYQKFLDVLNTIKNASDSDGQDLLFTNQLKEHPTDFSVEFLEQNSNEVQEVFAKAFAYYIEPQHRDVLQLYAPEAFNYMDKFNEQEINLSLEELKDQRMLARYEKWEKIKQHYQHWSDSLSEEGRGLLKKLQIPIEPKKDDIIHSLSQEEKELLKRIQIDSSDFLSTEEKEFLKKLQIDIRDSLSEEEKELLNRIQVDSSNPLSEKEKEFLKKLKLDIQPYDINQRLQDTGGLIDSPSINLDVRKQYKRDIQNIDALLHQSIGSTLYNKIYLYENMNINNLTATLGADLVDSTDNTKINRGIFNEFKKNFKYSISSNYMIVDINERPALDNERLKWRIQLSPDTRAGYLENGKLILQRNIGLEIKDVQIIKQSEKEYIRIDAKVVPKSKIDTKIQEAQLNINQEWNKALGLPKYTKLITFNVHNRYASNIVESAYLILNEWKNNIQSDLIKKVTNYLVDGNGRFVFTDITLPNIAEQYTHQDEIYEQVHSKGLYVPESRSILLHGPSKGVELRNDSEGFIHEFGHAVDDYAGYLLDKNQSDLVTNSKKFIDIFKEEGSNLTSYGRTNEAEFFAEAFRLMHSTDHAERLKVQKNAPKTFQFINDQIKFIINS
Starred values were filed as active, the others as inactive; ? = inconclusive; / = no result shown. Most compounds without a hit are left out; they make up all but 3.1% or so of the library. Cut-off read from the data, not from the text of the source, unless noted: active = inhibition above about 30%; inconclusive = no clear call, values can overlap the other calls; inactive = below that.

SMILES	SSB-PriA inh	Autofluor counter	BoNT A protease	BoNT-F LC inh	Anthrax LF prot
O=C1CCCN1CN(C(=O)c1ccc2c(c1)OCO2)c1ccc(F)cc1	-6.1	21432*	?	-6.7	-3.2
O=C(c1csc(-c2ccccc2)n1)N1CC(N2C(=O)C3CC=CCC3C2=O)C1 (stereo unspecified)	-9.0	/	/	/	/
CN(C)CCCN(C(=O)Cc1ccccc1)c1nc2cc3c(cc2s1)OCO3	-7.0	/	/	/	/
COc1ccc(C2=NOC(C(=O)N3CCCCCC3)C2)cc1OC (stereo unspecified)	-2.7	11367	-0.5	-6.7	-4.0
O=C(Nc1ccc2c(c1)CCCN2S(=O)(=O)c1cccs1)c1cc(Cl)ccc1[N+](=O)[O-]	20.0	/	/	/	/
CC(C)CCOP(=O)(c1ccc(N(C)C)cc1)C(O)c1ccccn1 (stereo unspecified)	-4.5	16641*	0.6	0.5	3.1
CCN(CC)S(=O)(=O)c1cccc(S(=O)(=O)c2cccc(S(=O)(=O)N(CC)CC)c2)c1	-21.8	22967*	?	0.2	-5.0
O=S1(=O)CC2(N3CCOCC3)CCCCC21 (stereo unspecified)	-1.3	19624*	1.5	1.2	-1.9
COc1ccc(C)cc1Nc1n[n+](-c2ccccc2)c(-c2ccc(OC)c(OC)c2OC)s1	5.4	4059	1.3	-25.3	9.4
CCCCNC(=S)N/N=C1\C(=O)c2cccc3cccc1c23	/	20454*	6.8	8.3	7.4
Cc1ccccc1NC(=S)NN=Cc1ccc(O)cc1O	49.9*	/	/	/	/
Cc1ccc(NC(=O)c2cc(-c3ccc(F)cc3)on2)cc1C	4.1	3945	-0.7	3.4	-4.1
COc1ccc(OCCSc2nnc(-c3ccc(OC)cc3)n2N)cc1	-24.6	3350	-0.1	2.3	-0.8
CCOCCn1ccc2c(O)cccc2c1=O	-13.0	/	/	/	/
CCOC(=O)C(=NNc1ccc(OC)cc1)c1csc(Nc2ccccc2)n1	24.4	/	/	/	/
COc1ccc(-c2cc(C(=O)NC3CCCC3)no2)cc1OC	-5.1	22323*	0.3	-1.2	1.8
O=C(NCCn1ccn2nccc12)c1cc(C2CC2)on1	-9.0	/	/	/	/
COc1cccc(C#Cc2c(C=O)n(C)c3ccccc23)c1	-24.5	3517	36.3*	12.7	37.1*
COc1ccccc1NC(=O)c1ccccc1-c1nc(-c2ccccc2OC)no1	-12.7	21774*	-5.4	-6.4	-3.5
C/C(CC(=O)Nc1ccc2c(c1)OCO2)=N\NC(=O)OC(C)(C)C	/	4752	5.0	42.2*	-0.1
COc1ccc(-c2nnc(SCC(=O)Nc3ccc(C)cc3)n2C)cc1	4.4	8101	-0.2	-2.1	-0.2
O=C(Nc1nc2ccccc2s1)C1CCCN1S(=O)(=O)c1ccc(Cl)cc1 (stereo unspecified)	13.2	22849*	?	-7.2	-1.8
Cc1sc2nc(SCC(=O)NCc3ccco3)n(C)c(=O)c2c1C	-13.1	3206	0.9	-4.0	-1.6
COc1ccc(NC(=O)c2ccco2)cc1NC(=O)c1ccco1	-3.1	9627	-0.5	-1.9	-7.2
CCOc1ccc(CC(=O)N2CCN(c3ccc(N4CCOCC4)nn3)CC2)cc1OCC	54.5*	6027	-0.6	-5.0	-5.3
SMILES	SSB-PriA inh	Autofluor counter	BoNT A protease	BoNT-F LC inh	Anthrax LF prot
Cc1scc(C(=O)NCc2ccco2)c1-c1ccccc1	-3.7	20412*	4.8	4.3	-2.7
CCn1c(C)nc2cc(Cl)c(Cl)cc21	-15.0	/	/	/	/
Cc1ccccc1-n1c(C)nnc1SCc1nc2ccccc2s1	9.7	11103	0.7	-20.2	-0.3
N#Cc1nc(-c2ccc(F)cc2)oc1N1CCCCC1	10.2	3647	2.4	-12.8	-1.8
O=[N+]([O-])c1ccc(-c2nc(/C=N\O)c3ccccn23)cc1	-1.0	/	/	/	/
CCCc1cc(C(N)=O)c(NC(=O)c2ccco2)s1	-7.4	16987*	-2.0	-4.1	-1.4
N#Cc1c(N)nc(SCC(=O)NC2CCCCC2)c(C#N)c1-c1ccc(Cl)cc1	-6.0	16126*	1.5	3.2	2.8
COc1ccc(C2=NOC(C(=O)Nc3ccc(C(C)=O)cc3)C2)cc1OC (stereo unspecified)	0.1	10620	1.3	4.4	-3.9
CC(=O)Nc1nonc1-c1nc2ccccc2n1Cc1ccccc1	-10.6	3900	0.4	13.9	1.8
CCC(C)(C)n1nnnc1C(c1cc2cc(OC)ccc2[nH]c1=O)N1CCc2ccccc21 (stereo unspecified)	-5.4	16186*	1.7	0.1	1.3
CCc1ccc(CN(C)CCc2ccccn2)cc1	-31.9	16273*	?	-0.7	-4.3
O=C(COC(=O)c1cncc(Br)c1)NC1CCCCCC1	-26.4	4808	31.2*	1.9	25.2
O=C(CCOc1ccccc1)Nc1ccccc1[N+](=O)[O-]	18.3	2737	-0.8	-3.9	0.0
O=C(O)CC(C(=O)NC1CCCCC1)C1CCCO1 (stereo unspecified)	-4.8	22137*	2.2	4.0	-0.8
CN1C(=O)c2ccc(NC(=O)C3CCCN3S(=O)(=O)c3cccs3)cc2C1=O (stereo unspecified)	-6.0	/	/	/	/
O=C(c1ccc(-c2ccccc2)cc1)c1ccccc1C(=O)N1CCOCC1	2.2	22303*	1.5	4.1	-2.0
Cc1cc(C(=O)N(Cc2ccco2)c2nc3ccc(F)cc3s2)nn1C	-16.0	/	/	/	/
CCCNC(=O)Cn1c(=O)/c(=C/c2ccc(-c3ccc([N+](=O)[O-])cc3)o2)s/c1=C\C(=O)C(C)(C)C	-14.5	6201	32.1*	22.3	33.1*
COC(=O)CSc1nnc(-c2ccc(S(=O)(=O)N3CCC(C)CC3)cc2)o1	-0.3	/	/	/	/
CCOC(=O)c1ccc(CNCc2ccc(Br)cc2)cc1	-20.5	8050	-1.3	-16.1	-3.0
CCC(C)NCCCCOc1ccc(C)cc1[N+](=O)[O-] (stereo unspecified)	-4.1	20177*	-0.5	-0.8	-0.4
Cc1cccc(CCN=c2c([N+](=O)[O-])nn(-c3ccccc3)n2O)c1	39.5*	2191	0.4	-1.0	-0.6
Cc1cccc2cc(CN(CC3CCCO3)C(=O)NC3CCCCC3)c(=O)[nH]c12 (stereo unspecified)	0.6	5393	-0.1	-10.3	-5.1
O=C(CCCOc1ccc(Cl)cc1Cl)NN=CC1CCCCC1	-1.4	/	/	/	/
CC(=NNC(=O)CNC(=O)c1ccco1)c1ccc(Br)cc1	-3.7	/	/	/	/
SMILES	SSB-PriA inh	Autofluor counter	BoNT A protease	BoNT-F LC inh	Anthrax LF prot
CS(=O)(=O)N1CCN(C(=O)c2csc3ccccc23)CC1	6.9	24374*	-3.0	-3.8	-0.7
Cn1cc(C(=O)N(CCc2cccs2)Cc2ccoc2)nn1	-1.0	/	/	/	/
O=C(Nc1cnoc1)c1ccsc1	-6.0	/	/	/	/
O=C(Nc1ccc2c(c1)OCO2)c1ncccn1	-11.0	/	/	/	/
O=C(Cn1nc(-c2ccco2)ccc1=O)NCc1ccc(Cl)cc1	-15.0	/	/	/	/
COc1cccc(-c2ccc(=O)n(CC(=O)NCCN3CCOCC3)n2)c1	-3.5	25197*	-4.8	-7.5	-1.8
Cc1cc(Nc2ccccc2)c2c([N+](=O)[O-])ccc(C)c2n1	60.4*	2643	0.0	-5.2	-0.6
CCOc1ccc(NC2CC(=O)N(C(C)c3ccccc3)C2=O)cc1 (stereo unspecified)	40.0	/	/	/	/
O=C1NCCN1C(=O)c1ccco1	-28.6	22557*	-1.6	-2.5	-0.2
Cc1ccc(-n2ncc3c(=O)[nH]c(SCC(=O)N4CCC(C)CC4)nc32)cc1C	86.1*	4160	0.1	5.7	-0.6
Cn1c(=O)oc2cc(S(=O)(=O)NCCC(=O)NCCc3ccccc3)ccc21	-13.5	20294*	-0.9	0.3	-2.3
O=C(CSC1CCCC1)NCCc1csc2nc(-c3ccccc3F)nn12	-9.0	/	/	/	/
